Several values for one entry are separate records, joined by “and”; a condition that tells them apart may be missing. Equal values may be shown once. In all, about 5,300 compounds were measured (“PER2::LUC luminescence relative to vehicle control”: median about 0.96, highest 2% from about 1.3 on). Only a selection was taken, and the highest values are over-represented in it overall.
System: mPer2Luc MEF
Test: PER2::LUC luminescence relative to vehicle control (fold of vehicle); higher = higher PER2::LUC reporter signal
Conditions: 10 µM
Procedure, shortened: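 Mouse embryonic fibroblasts carrying the mPer2Luc reporter were seeded at ~3000 cells per well in 384-well plates, 48 h before compounds from commercial libraries were added at 10 μM. Cells were grown in DMEM with 10% FBS at 37 °C and 5% CO2. Luminescence was read with the ONE-Glo luciferase assay system 24 h and 30 h after treatment, followed by an alamarBlue viability assay. The value is PER2::LUC luminescence as fold of vehicle control.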

Row | SMILES | PER2::LUC luminescence (time after treatment 24 h) | PER2::LUC luminescence (time after treatment 30 h)
1 | O=C1N=c2ccccc2=C1c1c(O)[nH]c2ccccc12 | 0.942 | 0.677
2 | CO[C@H]1C[C@H](O[C@@H]2/C(C)=C/C[C@@H]3C[C@@H](C[C@]4(CC[C@H](C)[C@H](C5CCCCC5)O4)O3)OC(=O)[C@H]3C=C(C)/C(=N\O)[C@H]4OCC(=C/C=C/[C@@H]2C)[C@@]34O)O[C@@H](C)[C@@H]1O | 0.989 | 0.929
3 | Nc1ncnc2c1ncn2[C@@H]1O[C@H](CO)C[C@@H]1O | 0.952 | 0.956
4 | O=C(O)c1ccccc1Nc1ccccc1 | 1.02 | 0.974
5 | CCCOc1ccc(C(=O)OCCN(CC)CC)cc1N | 1.03 | 0.962
6 | CCc1c(C(=O)NNC(=O)[C@@H](O)c2cc(F)cc(F)c2)ccc(O)c1C | 1.02 | 1.09
7 | COc1cccc(NC(=O)/C=C/c2ccc(Cl)cc2)c1 | 1.39 | 1
8 | CC1(C)CCC(C)(C)c2cc(C(=O)Nc3ccc(C(=O)O)cc3)ccc21 | 1.64 | 1.67
9 | COc1ccc(C(=O)c2ccccc2C(=O)O)c(O)c1 | 1.19 | 0.841
10 | COc1cc([C@@H]2CC(=O)c3c(O)cc(O)cc3O2)ccc1O | 0.985 | 0.942
11 | Cc1cc(Br)c(O)c2ncccc12 | 1.19 | 0.958
12 | CC1=C(/C=C/C(C)=C/C=C/C(C)=C/C(=O)Nc2ccc(O)cc2)C(C)(C)CCC1 | 0.452 and 1.09 | 0.603 and 1.06
13 | COc1cc(O)c2c(=O)cc(-c3ccc(O)cc3)oc2c1 | 1.21 | 1.32
14 | CCOC(=O)c1cn(-c2c(F)c(F)c(C#N)c(F)c2F)c2c(F)c(F)c(F)cc2c1=O | 1.08 | 1.19
15 | CC1(C)CC(NC(=O)C(=O)Nc2ccc(Cl)cc2)CC(C)(C)N1 | 0.958 | 1
16 | CC[N+](CC)(CC(=O)Nc1c(C)cccc1C)Cc1ccccc1 | 0.988 | 0.901
17 | COc1cc(O)c(C(=O)/C=C/c2ccccc2)c(OC)c1 | 0.907 | 0.937
18 | O=C(O)[C@@H]1C[C@H](CP(=O)(O)O)CCN1 | 1.03 | 0.992
19 | N[C@](CCCCB(O)O)(CCN1CCCCC1)C(=O)O | 1.07 | 1.08
20 | O=C(CS(=O)(=O)Cc1ccccc1)N1CCOCC1 | 0.841 | 0.781
21 | CC(=O)CC(=O)Nc1ccc(Cl)c(C(F)(F)F)c1 | 1.35 | 1.37

Row | SMILES | PER2::LUC luminescence (time after treatment 24 h) | PER2::LUC luminescence (time after treatment 30 h)
22 | O=c1ncccn1[C@@H]1O[C@H](CO)[C@@H](O)[C@H]1O | 0.999 | 1.07
23 | O=c1c(O)c(-c2cc(O)c(O)c(O)c2)oc2cc(O)cc(O)c12 | 1.22 | 1.34
24 | CC(C)C1=CC2=CC[C@@H]3[C@](C)(CCC[C@@]3(C)C(=O)O)[C@H]2CC1 | 1.34 | 1.15
25 | CC(C)CCC[C@@H](C)[C@H]1CC[C@H]2[C@@H]3CC=C4CC(=O)CC[C@]4(C)[C@H]3CC[C@]12C | 1.42 | 1.09
26 | CN1CCC[C@@H]1c1cccnc1.Cc1ccc(C(=O)O[C@H](C(=O)O)[C@@H](OC(=O)c2ccc(C)cc2)C(=O)O)cc1 | 0.873 | 0.978
27 | C[C@@H]1O[C@@H](O[C@H]2[C@H](Oc3cc(O)c4c(=O)cc(-c5ccc(O)cc5)oc4c3)O[C@H](CO)[C@@H](O)[C@@H]2O)[C@H](O)[C@H](O)[C@H]1O | 0.841 | 0.85
28 | COc1ccc(-c2coc3cc(O)ccc3c2=O)cc1 | 1.77 | 1.97
29 | O=c1cc(-c2cc(O)c(O)c(O)c2)oc2cc(O)cc(O)c12 | 0.957 | 0.941
30 | CC(=O)O[C@@H]1C[C@@]23C[C@@]24CC[C@H](O[C@@H]2OC[C@@H](O)[C@H](O)[C@H]2O)C(C)(C)[C@@H]4CC[C@H]3[C@]2(C)C[C@@H]3O[C@]4(C[C@@H](C)[C@@H]3[C@@]12C)O[C@H](O)[C@@]1(C)O[C@@H]41 | 0.888 | 0.982
31 | O=C1C[C@@H](c2ccc(O)c(O)c2)Oc2cc(O)cc(O)c21 | 0.983 | 1.05
32 | COc1ccc2ccc(=O)oc2c1 | 1 | 1.01
33 | O=c1cc(-c2ccccc2)oc2cc(O)ccc12 | 1.48 | 1.84
34 | CC(C)=CCC/C(C)=C/CC/C(C)=C/CC/C(C)=C/C(=O)O | 1.07 | 0.976
35 | COc1ccc(CCC(=O)Nc2nc3ccc(Cl)cc3s2)cc1OC | 0.875 and 0.954 | 1.04 and 0.951
36 | OC[C@H]1O[C@@H](n2cnc3c(N[C@H]4CCC[C@@H]4O)ncnc32)[C@@H](O)C1O (some centres not stated) | 1.25 | 0.88
37 | C=CCO/N=C1\c2ccccc2-c2nc(C#N)c(C#N)nc21 | 0.778 | 0.699
38 | O=c1[nH]c2ccccc2c2ccccc12 | 1.19 | 0.972
39 | CNCc1ccc(C)c(NC(=O)c2ccc(Nc3nc(-c4ccccc4)c4ccccc4n3)cc2)c1 | 0.439 | 0.475
40 | NCCCC[C@H](NC(=O)[C@@H]1CCCN1C(=O)[C@@H]1CSSC[C@H](N)C(=O)N[C@@H](Cc2ccccc2)C(=O)N[C@@H](Cc2ccccc2)C(=O)N[C@@H](CCC(N)=O)C(=O)N[C@@H](CC(N)=O)C(=O)N1)C(=O)NCC(N)=O | 1.08 | 1.13
41 | OCCOCCN1CCN(C(c2ccccc2)c2ccccc2)CC1 | 0.939 | 0.9
42 | CC(=O)Nc1ccccc1 | 0.881 | 1.21

Row | SMILES | PER2::LUC luminescence (time after treatment 24 h) | PER2::LUC luminescence (time after treatment 30 h)
43 | OCC12COC(c3ccc(F)cc3)N1C(c1ccc(F)cc1)OC2 (configuration not stated) | 1.07 | 1.03
44 | O=c1cc(-c2ccccc2)oc2c(O)c(O)ccc12 | 0.582 | 0.632
45 | CCN(CC)C(=O)C(c1ccccc1)N1CCN(c2ccc(NC(=O)c3ccccc3-c3cccnc3)cc2F)CC1 (configuration not stated) | 0.968 | 1.09
46 | O=C1c2ccccc2-n2c1nc1ccccc1c2=O | 0.998 | 0.885
47 | CC1=CC(=O)C2=C(C)CC[C@@H]3[C@H](OC(=O)[C@H]3C)[C@@H]12 | 0.959 | 0.978
48 | COc1cc(-c2coc3cc(OC)c(OC)c(OC)c3c2=O)cc(OC)c1OC | 0.972 | 0.969
49 | COc1ccc(/C=C/C(=O)c2ccc(O)cc2O)cc1 | 1.51 | 1.56
50 | Clc1ccc(COC(Cn2ccnc2)c2ccc(Cl)cc2Cl)c(Cl)c1 (configuration not stated) | 1.04 and 0.591 | 1.29 and 1.01
51 | CCOC(=O)c1cc(OC)c(OC)cc1NC(=O)c1cc(OC)c(OC)c(OC)c1 | 1.08 | 1.16
52 | CC(=O)OC/C=C(C)/C=C/C=C(C)/C=C/C1=C(C)CCCC1(C)C | 0.964 | 0.832
53 | O=C(O)c1cccc(-c2noc(-c3ccccc3F)n2)c1 | 1.69 | 2.11
54 | O=C(O)/C=C/c1ccc(O)c(O)c1 | 0.886 | 0.894
55 | COc1ccc(-c2coc3c(OC)c(OC)cc(O)c3c2=O)cc1 | 1.01 | 1.13
56 | O=C(Nc1nc2ccccc2n1CCN1CCOCC1)c1cccc([N+](=O)[O-])c1 | 1.36 | 1.18
57 | Cc1ccc(C(=O)Nc2ccc(S(=O)(=O)O)c3cc(S(=O)(=O)O)cc(S(=O)(=O)O)c23)cc1NC(=O)c1cccc(NC(=O)Nc2cccc(C(=O)Nc3cc(C(=O)Nc4ccc(S(=O)(=O)O)c5cc(S(=O)(=O)O)cc(S(=O)(=O)O)c45)ccc3C)c2)c1 | 0.964 and 0.875 | 0.981 and 0.97
58 | CC(=O)N[C@H]1[C@H]([C@H](O)[C@H](O)CO)OC(O)(C(=O)O)C[C@@H]1O (some centres not stated) | 1.03 | 0.921
59 | O=c1ncc(F)c[nH]1 | 0.979 | 0.911
60 | O=C(Nc1ncc([N+](=O)[O-])s1)c1ccc([N+](=O)[O-])c(Cl)c1 | 0.928 | 1.22
61 | Nc1ncnc2c1ncn2[C@@H]1O[C@H](COP(=O)(O)O)[C@@H](O)[C@H]1O | 1.22 and 1.13 | 1.14 and 1.05
62 | OCC1OC(n2cnc3c(NC4CCCC4)nc(Cl)nc32)C(O)C1O (configuration not stated) | 0.932 | 0.97
63 | CCOC(=O)[N-]c1c[n+](N2CCOCC2)no1 | 1.09 | 1.74

Row | SMILES | PER2::LUC luminescence (time after treatment 24 h) | PER2::LUC luminescence (time after treatment 30 h)
64 | CN(C)Cc1nc(-c2cn(C)c3ccccc23)no1 | 0.847 | 0.949
65 | N#Cc1cc(-c2ccnc(Nc3ccc(N4CCOCC4)cc3)n2)ccc1OC1CCOCC1 | 0.507 | 0.584
66 | CC(=O)OC[C@@]1(O)C[C@@]23CC[C@@H]4c5ccoc5CC[C@@]4(C)[C@@H]2CC[C@@H]1C3 | 1.05 | 1.06
67 | COC(=O)CNC(=O)C(=O)OC | 0.922 | 0.99
68 | COc1ccc(C2C(=O)c3ccccc3C2=O)cc1 | 1.08 | 1.36
69 | COc1ccc2c(=O)c(-c3ccc(O)cc3)coc2c1 | 1.39 | 1.62
70 | CCNCCNC(=O)c1c(C)[nH]c(/C=C2\C(=O)Nc3ccc(F)cc32)c1C | 0.42 | 0.619
71 | CC1=C(/C=C/C(C)=C/C=C/C(C)=C/C(=O)O)C(C)(C)CCC1O (configuration not stated) | 0.928 | 1.06
72 | OC[C@H]1O[C@@H](O[C@H]2[C@H](O)[C@@H](O)[C@@H](O)O[C@@H]2CO)[C@H](O)[C@@H](O)[C@@H]1O | 0.982 | 0.927
73 | COc1ccc2[nH]c([S+]([O-])Cc3ncc(C)c(OC)c3C)nc2c1 (configuration not stated) | 0.886 | 1.08
74 | N#CCC(C1CCCC1)n1cc(-c2ncnc3[nH]ccc23)cn1 (configuration not stated) | 1.26 | 1.51
75 | CNC(=O)c1cc(Oc2ccc(NC(=O)Nc3ccc(Cl)c(C(F)(F)F)c3)c(F)c2)ccn1 | 0.831 and 0.772 | 0.697 and 0.731
76 | Cc1nc2ccccc2n1Cc1ccc(Cl)cc1 | 0.361 | 0.307
77 | CCCCOC(=O)c1ccc(O)cc1 | 1.63 and 1.43 | 1.61 and 1.57
78 | COc1cccc(-c2cc(=O)c3cc(OC)ccc3o2)c1 | 1.22 | 1.49
79 | Nc1nc(=O)c2c([nH]1)NCC(CNc1ccc(C(=O)N[C@@H](CCC(=O)O)C(=O)O)cc1)=N2 | 1.06 | 0.985
80 | COc1ccc(-c2nc3cc(F)ccc3s2)cc1OC | 1.5 | 1.52
81 | O=c1c(-c2ccc(O)cc2)coc2cc(O)ccc12 | 0.822 | 0.788
